Source: PubChem (National Center for Advancing Translational Sciences (NCATS))
Most compounds without a hit are left out; they make up all but 2.4% or so of the library.
Pol iota inh: qHTS for Inhibitors of Polymerase Iota; Potency, µM (series often up to 115 µM), for the others: top-dose activity, negative = inhibition, actives largely listed as inhibitors; 390,000 compounds, 1% hits; Pol iota fluorescent replication assay, 10 min; DNA polymerase iota (Homo sapiens), Q9UNA4
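Fluorescent replication assay read twice, at 0 min and 10 min after adding 50 nM (final) substrate. Enzyme (10 nM) and compounds were first incubated 15 min at room temperature; enzyme-free buffer wells were negative controls.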
Pol eta inh: qHTS for Inhibitors of Polymerase Eta; 390,000 compounds, 1.2% hits; recombinant Pol eta, fluorescent DNA replication assay; Potency, µM (highest dose often 114 µM), for inactives: top-dose activity change, negative = inhibition, usual class: inhibitors; DNA polymerase eta (Homo sapiens), Q9Y253; also: % is scaled to controls: 0 for no effect and ±100 for the full control effect
Target sequence (Q9Y253 whole entry, looked up): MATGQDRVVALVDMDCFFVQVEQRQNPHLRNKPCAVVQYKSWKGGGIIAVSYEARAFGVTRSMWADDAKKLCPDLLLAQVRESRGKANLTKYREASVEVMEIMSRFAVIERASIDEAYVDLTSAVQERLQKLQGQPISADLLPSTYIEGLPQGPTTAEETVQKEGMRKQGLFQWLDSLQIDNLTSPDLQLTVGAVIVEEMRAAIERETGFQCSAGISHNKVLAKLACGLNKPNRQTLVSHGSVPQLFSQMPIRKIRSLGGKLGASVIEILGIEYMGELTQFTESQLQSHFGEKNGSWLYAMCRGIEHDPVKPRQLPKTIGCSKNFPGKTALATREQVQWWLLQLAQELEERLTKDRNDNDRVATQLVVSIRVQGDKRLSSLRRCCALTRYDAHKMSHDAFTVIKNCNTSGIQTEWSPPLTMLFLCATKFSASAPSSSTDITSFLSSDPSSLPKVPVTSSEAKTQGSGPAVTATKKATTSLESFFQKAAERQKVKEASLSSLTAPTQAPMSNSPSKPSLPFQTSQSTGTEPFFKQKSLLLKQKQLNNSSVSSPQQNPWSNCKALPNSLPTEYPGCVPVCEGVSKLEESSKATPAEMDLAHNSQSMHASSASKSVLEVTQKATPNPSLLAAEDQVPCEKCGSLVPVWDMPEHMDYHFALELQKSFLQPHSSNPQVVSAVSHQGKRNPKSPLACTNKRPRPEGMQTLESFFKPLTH
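Pol eta (10 nM) was preincubated with compounds for 15 min at room temperature, after which fluorescent replication substrate (50 nM final) was added to start the reaction. Fluorescence was read kinetically at 0 and 10 min.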
FEN1 inh-1: qHTS Assay for the Inhibitors of Human Flap endonuclease 1 (FEN1). AID 588795, 2011. Potency, µM (top dose mostly 114 µM), inactives show top-dose activity change, negative = inhibition, most hits filed as inhibitors. Recombinant FEN1 flap cleavage, fluorescence, 15 min. 390,000 compounds, 0.35% hits; also: % is scaled to controls: 0 for no effect and ±100 for the full control effect; nearly all actives have a fitted effect of over 65% in size
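Read-out was taken twice, immediately and after 15 min, following addition of 50 nM substrate to 10 nM FEN1 that had sat with test compound for 15 min at room temperature. Curves came from a four-parameter Hill model.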
PGK inhibitor: qHTS Assay to Find Inhibitors of Phosphoglycerate Kinase; Phosphoglycerate kinase, glycosomal (Trypanosoma brucei brucei), P07378; PGK/GAPDH coupled, Kinase-Glo luminescence, 60 min; Potency, µM (doses to about 57.5 µM), for the others: top-dose activity change, negative = inhibition, most hits filed as inhibitors; 380,000 compounds, 0.043% hits; also: % is scaled to controls: 0 for no effect and ±100 for the full control effect; nearly all actives have a fitted effect of over 60% in size
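Luminescent ATP detection (Kinase-Glo Plus) follows a 60-minute room-temperature incubation, with wells lacking PGK as controls. Buffer: 100 mM TEA (pH 7.6), 5 mM MgCl2, 0.01% Tween-20. Coupling enzyme GAPDH (100 nM final) supplies unstable 1,3-BPG in-well.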
Pol beta inh: qHTS Assay for Inhibitors of DNA Polymerase Beta. P06746. Pol beta primer extension/strand displacement, fluorescence kinetic. Potency, µM (top dose mostly 114 µM), for inactives: at the top dose activity change, negative = inhibition, usual class: inhibitors. 340,000 compounds, 1.3% hits; also: % is scaled to controls: 0 for no effect and ±100 for the full control effect
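Pol beta (10 nM) and compounds were preincubated 15 min at room temperature, then 50 nM substrate (final) started primer extension/strand displacement. Reads were taken at 0 and 10 min; concentration-response data were fitted to a four-parameter Hill equation.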
POLK inh: qHTS for Inhibitors of Polymerase Kappa; DNA polymerase kappa (Homo sapiens), Q9UBT6; purified Pol kappa, fluorescent DNA synthesis assay, 10 min; Potency, µM (titrated, usually from 107 µM), for the others: at the highest dose activity, negative = inhibition, most hits filed as inhibitors; 400,000 compounds, 0.53% hits; AID 588579, 2011; also: % is scaled to controls: 0 for no effect and ±100 for the full control effect
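Pol kappa 10 nM + cpd, 15 min RT; start w/ substrate 50 nM final; fluorescence kinetic read, 0 and 10 min. Neg ctrl: buffer, no enzyme.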
FEN1 inh-2: qHTS Assay for the Inhibitors of FEN1: Confirmatory Assay for Cherry-picked Compounds; shares compounds with FEN1 inh-1; FEN1 flap cleavage, TAMRA/BHQ2 fluorogenic DNA substrate; Potency, µM, actives largely listed as inhibitors; 880 compounds, 79% hits; also: nearly all actives have a fitted effect of over 60% in size
Active calls of the source: *; i = inactive; ? = inconclusive; · = no result shown; [ ] = another dose, or the depositor's remark. Calls follow the shape of the dose curve; as a rule, active = well fitted curve in the direction sought with a large enough effect; inconclusive = small, poorly fitted or top-dose-only effect, or another doubt; inactive = no such curve, though single readings can be large; an effect the other way counts as inactive or inconclusive. Potency is read from the fitted curve at half-maximal effect.

SMILES	Pol iota inh	Pol eta inh	FEN1 inh-1	PGK inhibitor	Pol beta inh	POLK inh	FEN1 inh-2
CN(C)CCc1cc2c(c3c1ccc1ccccc13)OCO2	?	-24%	?	i	20µM*	?	21*
O=c1c2ccccc2nc2sc(Nc3cccc(N4CCNCC4)c3)nn12	·	·	·	·	·	·	34*
CCn1c(=O)c2c(O)cc(=O)oc2c2ccccc21	-8%	1%	?	i	27%	-7%	·
CCCc1nn2c(=O)cc(COC(=O)c3ccc(NC(=O)c4cccs4)cc3)nc2s1	1%	6%	22%	4%	4%	-8%[60.1 µM]	·
Cc1cccc(CSc2ncc(Cl)c(C(=O)Nc3sc4c(c3C(N)=O)CCCC4)n2)c1	-15%	-6%	-1%	-7%	-20%	-10%	·
O=C(C[n+]1ccc(Cl)c2ccc(Cl)cc21)c1ccc(F)cc1	17%	·	11%	·	·	2%	·
NC1CCN(c2c(F)cc3c(=O)c(C(=O)O)cn(C4CC4)c3c2Cl)C1 (stereo unspecified)	1%	-6%	32µM*	-1%	?	11%	?
COc1ccc(OC)c(CCNC(=O)Cn2nc(C)c3c(C)n(-c4ccc(C)cc4)nc3c2=O)c1	?	-18%	?	-5%	?	?	?
COCCCNC(=O)c1cccn2c(=O)c3cc4ccccc4cc3nc12	18%	?	?	-10%	3%	-12%	?
O=C1c2cccc3cccc(c23)C(=O)N1OS(=O)(=O)c1ccc(Br)cc1	80%	0%	?	i	19%	3%	11*
CCNc1ncc2nc(-c3cn(C)c4ccccc34)c(=O)n(-c3ccccc3)c2n1	·	·	·	·	·	3%[60.1 µM]	·
O=C(CSc1nnc(-c2ccco2)o1)c1ccc[nH]1	14µM*	?	-16%	-10%	14µM*	?	?
Cc1ccc(NC(=O)Cn2cc(S(=O)(=O)Cc3ccccc3)c3ccccc32)cc1C	36%	?	-5%	-6%	1%	-8%	·
CCOc1ccc(NC(=O)c2nc(S(=O)(=O)Cc3ccc(F)cc3)ncc2Cl)cc1	-12%	·	-27%	·	·	-5%	·
COc1ccc(S(=O)(=O)/N=C2/NC(=O)/C(=C\c3cc(OC)c(OC)cc3[N+](=O)[O-])S2)cc1	-11%	-20%	6%	-11%	4%	-6%	·
COc1ccccc1CNc1ccc(-c2nc(C)no2)cc1[N+](=O)[O-]	-22%	-6%	4%	-2%	?	-16%	·
CC(=O)Nc1sc2c(c1-c1cc3ccccc3o1)CCNC2	·	·	·	·	·	·	34*
COc1ccc(C(=O)C[n+]2cc(Br)cc(Br)c2)cc1	-11%	·	?	·	·	-9%	·
Cc1ccc(S(=O)(=O)Nc2cc(C(=O)O)ccc2N2CCCCC2)cc1	0%	3%	-13%	0%	-9%	1%	·
COc1cccc(/C=C/c2nccc3ccccc23)c1OC	39%	·	2%	·	·	3%	·
CN(C)CCCN1C(=O)c2cccc3c([N+](=O)[O-])ccc(c23)C1=O	?	-17%	50µM*	-1%	?	-8%	34*
CN(C)CCCNc1cc(N2CCN(C3CCCCC3)CC2)c2noc3c2c1C(=O)c1ccccc1-3	41%	?	11µM*	i	-22%	-20%	30*
COc1ccc(CN(C(=O)c2ccco2)c2ccccc2)cc1	-4%	-2%	-19%	0%	8%	-11%	·
N#CN=c1snc(-c2ccccc2Cl)n1-c1ccccc1Cl	59%	·	-18%	·	·	-24%	·
CCOC(=O)c1cc(S(=O)(=O)Nc2ccccc2OCC)[nH]n1	?	6%	-8%	-8%	9%	-5%[60.1 µM]	·
SMILES	Pol iota inh	Pol eta inh	FEN1 inh-1	PGK inhibitor	Pol beta inh	POLK inh	FEN1 inh-2
Cc1cccc(NC(=O)C(c2ccccc2)N2Cc3ccccc3C2=O)c1C (stereo unspecified)	8%	-7%	-16%	-8%	17%	5%	·
Nc1ccc2nc(-c3cc(Cl)c(N)c(Cl)c3)[nH]c2c1	-11%	?	50µM*	-6%	?	?	?
COc1ccc(C2=Nn3c(nnc3-c3ccccc3F)SC2)cc1OC1CCOC1 (stereo unspecified)	-18%	-7%	-3%	-5%	·	?	·
C/C(=N/NC(=O)c1ccco1)c1cccc(NC(=O)c2ccc(C)o2)c1	19%	2%	-7%	2%	5%	3%	·
Nc1ccc2nc(-c3cccc(-c4nc5ccc(N)cc5[nH]4)c3)[nH]c2c1	?	?	?	2%	?	35µM*	38*
C[N+](C)(CCCOc1ccccc1)c1ccccc1	·	·	·	·	·	-8%[12 µM]	·
CCN1CCN(c2nc3c(S(=O)(=O)c4ccc(Br)cc4)nnn3c3ccsc23)CC1	15%	-13%	6%	i	22%	12%	·
CCC1CCCCN1Cc1nc2c(c(=O)n(C)c(=O)n2C)n1Cc1c(F)cccc1Cl (stereo unspecified)	15%	·	-4%	·	·	-2%	·
CNc1ccc(/C=C/c2ccccc2)cc1	-6%	·	-8%	·	·	-20%	·
CCOC(=O)c1cnc2c(ccc3ccccc32)c1NCCCN(C)C	?	-20%	50µM*	-7%	?	-25%	38*
COc1cc(/C=C2\SC(=S)N(NC(=O)c3ccc(O)c(OC)c3)C2=O)ccc1O	22µM*	?	?	-19%	?	-28%	43*
CN(C)CCCNc1cc(O)c2ncccc2c1	6.3µM*	-5%	-27%	7%	·	-13%	38*
COc1ccc(CCNC(=O)Cc2c(C)c3c(cc(C)c4c(C)coc43)oc2=O)cc1OC	10%	-14%	-5%	1%	26%	-11%	·
CCC(Sc1nc2ccsc2c(=O)n1Cc1ccc(C(=O)O)cc1)C(=O)Nc1ccc(C)c(Cl)c1 (stereo unspecified)	?	79µM*	?	-18%	?	-30%	?
O=C1C2C(C(=O)N1/N=C/c1ccc([N+](=O)[O-])o1)C1C=CC2C12CC2 (stereo unspecified)	-13%	?	8%	i	17%	-5%	·
N#C/C(=C\c1cccnc1)C(=O)Nc1ccccc1	81%	-18%	4%	3%	-7%	-8%	·
CCOc1ccc(C(=O)OCc2cc(=O)n3cc(C)sc3n2)cc1	21%	-17%	3%	-11%	0%	-2%	·
